Only a selection was taken, and hits are over-represented in it overall.
LASV entry inh: inhibitors of Lassa virus binding or cell entry | Potency, µM (doses to about 37.9 µM), hits mostly inhibitors | actives 1.2% (n = 300,000) | AID 540256 | Lassa virus pseudotype entry inhibition, cell reporter; calls by dose curve; tested in HEK293 cells; also: nearly all actives have a fitted effect of over 50% in size
VACV Venus inh: vaccinia inhibition (Venus reporter). Potency, µM (highest dose often 36.5 µM), usual class: inhibitors. actives 0.46% (n = 330,000). Vaccinia virus Venus reporter expression, fluorescence. AID 720580; calls by dose curve; tested in A549 cells; also: nearly all actives have a fitted effect of over 30% in size
MARV entry inh: inhibitors of Marburg virus binding or cell entry | Potency, µM (top dose mostly 37.8 µM), usual class: inhibitors | actives 1.8% (n = 300,000) | AID 540276 | Marburg virus pseudotyped entry inhibition, cell reporter; calls by dose curve; tested in HEK293 cells
VACV mCherry inh: vaccinia inhibition (mCherry reporter); Vaccinia virus mCherry reporter infection, fluorescence; Potency, µM (series often up to 36.5 µM), hits mostly inhibitors; actives 0.63% (n = 310,000); AID 720579; calls by dose curve; tested in A549 cells; also: nearly all actives have a fitted effect of over 35% in size
CHX counter: counter-screen for Shiga toxin inhibitors: cycloheximide protein synthesis inhibition | cell reporter, cycloheximide protein synthesis inhibition counterscreen | max response, % | actives 12% (n = 300,000); in the data active = max response mostly above about 13%, no sharp cut-off; inactive = mostly below about 14%; also: read at 38.3 µM for the half of the compounds with a filed dose
Shiga toxin inh: blocks Shiga toxin action in Vero cells; actives 9.2% (n = 290,000); Vero cells, Shiga toxin protein synthesis inhibition reporter; inhibition, % at 38.7 µM; in the data active = inhibition mostly above about 28%, no sharp cut-off; inactive = mostly below about 43%
Numbers stand for hits; – = inactive; ? = inconclusive; · = no result given.

SMILES | LASV entry inh | VACV Venus inh | MARV entry inh | VACV mCherry inh | CHX counter | Shiga toxin inh
COc1ccc(C(=O)N(C)CCCC2CCCC2)cc1OC1CCN(C(C)C)CC1 | · | · | · | · | – | –
CCNc1nc(SC(C)C(=O)OC)nc(N2CCOCC2)n1 (centres undefined) | – | · | ? | · | – | –
CC1CN(Cc2csc(-c3ccc(Cl)cc3)n2)CC(C)O1 (centres undefined) | – | – | ? | – | – | 117
CN1/C(=C/c2cc[n+](C)c3ccccc23)C=Cc2ccccc21 | ? | ? | 3.98µM | ? | – | –
Cc1ccc(NC(=O)C(=O)NCC2CCCO2)cc1 (centres undefined) | · | – | · | – | 58 | 101
Nc1c(C(=O)Nc2ccc(S(=O)(=O)N3CCCC3)cc2)sc2nc3cc4c(cc3cc12)CCC4 | ? | – | ? | – | 27 | 22
N#C/C(=C/c1ccc(N2CCOCC2)o1)c1nc2ccccc2[nH]1 | ? | – | ? | · | 34 | 58
O=C(NCCN1CCOCC1)c1ccncc1 | ? | · | – | · | – | –
CCN1CCN(c2ccc(NC(=O)c3cccc(N4CCCC4=O)c3)cc2)CC1 | – | – | – | – | 25 | –
CCc1[nH]nc(C(=O)N2CCCC(CCC(=O)N3CCN(c4ccccn4)CC3)C2)c1C (centres undefined) | ? | – | – | – | 13 | –
CC(=O)C1=C(C)N(CC#C[Si](C)(C)C)C(=O)N(C(C)=O)C1c1ccccc1 (centres undefined) | ? | · | – | · | · | ·
CN(C)c1ccc(-c2noc(C3CCN(S(=O)(=O)c4ccc(C(=O)O)cc4)CC3)n2)cc1 | – | · | – | · | · | ·
COc1ccccc1C(=O)Nc1nsc(-c2ccccc2)n1 | · | · | · | · | 49.2 | 78.9
CCN(CC)c1ccc(NC(=O)c2ccco2)c(C)c1 | ? | · | – | · | 15 | –
O=C(COC(=O)CC1CC2CCC1C2)NCc1ccc(F)cc1 (centres undefined) | ? | – | – | – | · | ·
COc1ccc(/C(C)=N/NC(=O)c2ccccc2N)cc1 | – | – | ? | – | 34.2 | 77.9
CC(=O)c1sc(NC(=O)c2cc(-c3ccccc3)nn2-c2ccccc2)nc1C | ? | – | ? | – | – | –
CCCCN(c1ccccc1)c1ncnc2c1cnn2-c1ccc(Cl)cc1 | – | – | · | – | · | ·
CCCCOc1ccc(/C=C/C(=O)Nc2ccc([N+](=O)[O-])cc2C)cc1 | – | – | – | – | – | –
Cn1c(N)c(C(=O)/C=C/c2ccccc2)c(=O)[nH]c1=O | – | – | ? | – | 48 | 69
COc1ccc(OCc2nc3ccc(S(=O)(=O)Nc4ccccc4Cl)cc3[nH]2)cc1 | – | ? | – | ? | – | –
COc1ccc(Cc2nc(-c3ccccc3)no2)cc1 | – | – | ? | – | 35.9 | 41.8
COc1ccc(C(=O)NCc2ccc3c(c2)CCN3C(C)=O)cc1OC | – | – | · | – | · | ·
Cc1ccc(C(=O)NC(=S)Nc2ccc(Oc3ccc(Cl)cc3)cc2)cc1 | – | – | – | · | – | –
CCCCC(=O)Nc1ccc(NC(=O)C2CC2)cn1 | – | – | – | – | – | –
SMILES | LASV entry inh | VACV Venus inh | MARV entry inh | VACV mCherry inh | CHX counter | Shiga toxin inh
CC1CC(C)CN(C(=O)Cn2c(=O)n(CCCC(=O)NCc3ccco3)c(=O)c3sccc32)C1 (centres undefined) | – | – | – | – | – | –
CCS(=O)(=O)c1ccc2oc(SCC(=O)Nc3ccc(OC)cc3)nc2c1 | · | · | · | · | – | –
CC(=O)c1ccc(N2C(=O)C3C(C2=O)C(C(=O)c2ccc(Cl)cc2)N2CCCC32)cc1 (centres undefined) | – | – | ? | – | – | –
COc1ccc(-c2cc(C(F)F)n3ncc(C(=O)Nc4cc(C)on4)c3n2)cc1 | – | – | ? | – | 28 | –
CCOC(=O)c1ccccc1NC(=O)CN(c1cc(C(F)(F)F)ccc1Cl)S(C)(=O)=O | – | – | ? | – | · | ·
O=C(C[n+]1ccccc1Br)c1ccc(-c2ccccc2)cc1 | · | – | · | – | · | ·
CN(C(=S)NC(=O)c1ccc(F)cc1)C1CCCCC1 | · | · | · | · | 19.3 | –
CCCCn1c(N)c(N(CCOC)C(=O)c2ccc(-c3cccc(C(F)(F)F)c3)o2)c(=O)[nH]c1=O | ? | – | – | – | · | ·
Cc1onc(-c2c(F)cccc2Cl)c1C(=O)NC1CC1 | · | · | · | · | – | –
CC(=O)Nc1sc(N/N=C\c2ccco2)nc1-c1cccs1 | – | – | – | – | 11.9 | –
COc1ccccc1-c1nnc(SCC(=O)OC(C)C)o1 | – | · | – | · | – | 35.1
COc1ccc(C(=O)[C@@H]2CCCCC2=O)cc1 | · | · | – | · | · | ·
